# FXIIa inh mix: inhibitors of human coagulation factor XIIa, pooled mixtures. P00748. purified FXIIa, fluorogenic substrate. inhibition, % at 5 µM. 0.2% of 62,000 active. AID 684;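 further: 0% = enzyme without compound and 100% = no enzyme blank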
# HePTP inhibitor: blocks human HePTP tyrosine phosphatase | P35236 | recombinant HePTP phosphatase activity, OD absorbance | inhibition, % at 20 µM | 0.64% of 110,000 active; in the data active means inhibition above about 50%;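 further: plate controls were vehicle for no effect and reference inhibitor for full effect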
# Target sequence (P35236 whole entry, looked up): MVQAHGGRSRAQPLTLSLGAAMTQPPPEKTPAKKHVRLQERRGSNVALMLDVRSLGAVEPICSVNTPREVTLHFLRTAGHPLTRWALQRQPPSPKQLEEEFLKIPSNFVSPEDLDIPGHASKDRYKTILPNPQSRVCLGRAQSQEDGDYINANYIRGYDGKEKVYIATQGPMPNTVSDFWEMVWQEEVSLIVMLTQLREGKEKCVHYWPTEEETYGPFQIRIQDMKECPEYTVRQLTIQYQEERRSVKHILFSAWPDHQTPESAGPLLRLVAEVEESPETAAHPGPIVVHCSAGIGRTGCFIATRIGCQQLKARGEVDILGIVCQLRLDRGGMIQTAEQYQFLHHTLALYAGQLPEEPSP
# Cathepsin G inh: blocks human cathepsin G enzyme activity. P08311. purified enzyme, AMC-tetrapeptide fluorescence, pooled mixtures. 0.2% of 62,000 active. inhibition, % at 5 µM (by protocol). AID 581;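 active means inhibition above 20% in each of the two mixture wells holding the compound; inactive means inhibition of 20% or less in either well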;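 further: 0% = enzyme control without mixture and 100% = blank lacking enzyme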
# Target sequence (P08311 21-244 limits assumed): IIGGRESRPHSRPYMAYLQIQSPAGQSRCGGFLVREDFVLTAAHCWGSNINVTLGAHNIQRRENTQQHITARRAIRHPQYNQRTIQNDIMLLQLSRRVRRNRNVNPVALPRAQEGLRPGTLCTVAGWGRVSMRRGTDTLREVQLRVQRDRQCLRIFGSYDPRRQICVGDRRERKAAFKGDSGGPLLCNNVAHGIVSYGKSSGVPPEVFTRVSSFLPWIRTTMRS
# PLAP act: human PLAP activation; AID 696; 1.2% of 96,000 active; P05187; activation fold at 20 µM; purified PLAP enzyme, luminescent substrate read-out; stronger effect = higher value; in the data active means activation fold above about 2
# C1s block: human complement C1s inhibition | P09871 | purified C1s, fluorogenic AMC substrate, pooled mixtures | mean inhibition % of two 10-compound mixtures (stronger effect = higher value), % at 5 µM (by protocol) | 0.16% of 62,000 active;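 active means inhibition above 20% in each of the two 10-compound mixture wells holding the compound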;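 further: 0% = enzyme wells lacking compound mixture and 100% = no-enzyme blank wells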
# FXIa inh mix: factor XIa (human) inhibition, mixture screen | inhibition, % at 5 µM | P03951 | AID 680 | 0.19% of 62,000 active | purified FXIa, fluorogenic substrate, pooled mixtures;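 further: each value is inhibition by a whole ten-compound pool holding the compound; 0% = enzyme with no mixture and 100% = wells lacking enzyme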
# The depositor's hits bear a star; . = no result shown. Compounds with a hit are over-represented: about 1.4% of the library has one in this group of screens. Unless noted, no stated cut-off is given here; in the data, active means inhibition above about 20% (passing the limit was not always enough); inactive means the rest.
SMILES,FXIIa inh mix,HePTP inhibitor,Cathepsin G inh,PLAP act,C1s block,FXIa inh mix
COc1cccc(/C=N/NC(=O)c2[nH]c(C)c(C(=O)N/N=C/c3cccc(OC)c3O)c2C)c1O,.,.,.,2.5*,.,.
COC(=O)c1ccc(C(=O)Nc2cc(Cl)ccc2Cl)cc1NC(=O)C(C)Oc1ccccc1 (centres undefined),.,66*,.,.,.,.
CC(C)(C)c1ccc(CSc2nc3ccccc3c(=O)[nH]2)cc1,.,69*,.,.,.,.
CC(=O)Nc1ccc(NS(=O)(=O)c2c(C)cc(C)cc2C)cc1,.,101*,.,.,.,.
O=[N+]([O-])c1cncc([N+](=O)[O-])c1Nc1ccc(Cl)cn1,.,87*,.,.,.,.
COC(=O)C1=C(C)NC(=O)/C1=C\c1ccc(OC)cc1,.,6,.,.,.,.
O=C1NN(c2ccc(Cl)c(Cl)c2)C(=O)/C1=C/c1cccn1-c1ccc([N+](=O)[O-])cc1,.,6,.,.,.,.
O=C(O)CCCCCN1C(=O)C(O)=C(C(=O)/C=C/c2ccccc2)C1c1cccc(F)c1 (centres undefined),.,1,.,.,.,.
Cc1cc(C)cc(OCC(=O)Nc2nonc2NC(=O)COc2cc(C)cc(C)c2)c1,0,4,8,2.3*,-3,5
O=C(O)CCCCCN1C(=O)C(=O)/C(=C(/O)c2ccc(F)cc2)C1c1ccc(F)cc1 (centres undefined),.,0,.,.,.,.
c1coc(Cn2c(SCc3nc4ccccc4[nH]3)nnc2-c2cccs2)c1,0,7,9,2.1*,10,10
CCOc1ccc(-c2[nH]ncc2Oc2ccccc2OCC)c(O)c1,15,-3,2,2.5*,-30,-1
CCN(CC)CCCOc1ccccc1OC,.,11,.,.,.,.
Cc1c(-c2nc(-c3ccccn3)no2)cccc1[N+](=O)[O-],.,0,.,.,.,.
O=C(COc1ccc(Cl)cc1)Nc1nn[nH]n1,.,1,.,.,.,.
NC(=O)c1ccc(C(=O)c2ccc(N)cc2)cc1N,.,-2,.,.,.,.
Cc1ccc2nc(CSc3nc(C)ccc3C#N)[nH]c2c1,.,.,.,2.2*,.,.
CCOC(=O)c1c(-c2ccc(C)o2)csc1NC(=O)CN1CCN(CC)CC1,6,6,13,1.4,59*,6
Cc1cc(SCC(=O)N/N=C/c2ccc(O)c(O)c2O)c(C)cc1Br,.,.,.,2.2*,.,.
CCCCc1ccc(NC(=O)CSCc2cc(=O)[nH][nH]2)cc1,.,.,.,2.3*,.,.
Cc1cc(C)cc(NC(=O)COc2ccc3ccccc3c2)c1,.,4,.,.,.,.
CC12CCC(C(=O)NCC3CCCO3)(OC1=O)C2(C)C (centres undefined),4,-4,43,0.9,45,42*
O=C(COc1ccccc1Cl)OCC(=O)N1CCN(S(=O)(=O)c2ccccc2)CC1,-2,8,13,0.9,13,6
CCOc1ccc(C2/C(=C(\O)c3ccccc3)C(=O)C(=O)N2CCCCCC(=O)O)cc1 (centres undefined),.,3,.,.,.,.
O=C(/N=C1\NC(=O)C(F)(C(F)(F)F)S1)NC1CCCCC1 (centres undefined),3,4,17,1.3,14,24*
SMILES,FXIIa inh mix,HePTP inhibitor,Cathepsin G inh,PLAP act,C1s block,FXIa inh mix
CC(C)(C)OC(=O)N[C@@H](Cc1ccccc1)c1nnc(S(=O)(=O)Cc2cccc(F)c2)o1,17,-5,63*,1.8,-7,6
N#C/C(C(=O)NCc1ccco1)=C1/SC(Cc2ccc(F)cc2)C(=O)N1c1ccccc1 (centres undefined),4,-4,6,1.1,1,26*
CCn1c(SCC(=O)Nc2ccccc2)nnc1-c1ccc(S(=O)(=O)N2CCOCC2)cc1,7,1,-25,1.5,-20,-29
COC(=O)c1ccc(OC(=O)C2CC(=O)N(c3ccc(C)cc3C)C2)cc1 (centres undefined),-4,10,40,0.9,-2,31*
Cc1cccc(CSCc2nnc(NC(=O)Nc3cccc(Cl)c3)s2)c1,.,8,.,.,.,.
O=C(N/N=C/c1cccs1)c1cc(-c2ccc3ccccc3c2)n[nH]1,.,99*,.,1.4,.,.
CCOc1ccc2[nH]c(=O)c(CN(Cc3cccs3)Cc3nnnn3C(C)(C)C)cc2c1,-14,8,-2,0.9,-7,8
O=C(NCc1ccccn1)C1CCN(S(=O)(=O)N2CCCC2)CC1,-1,11,3,1,-4,27*
CSc1nnc(Cc2cc(=O)[nH]c(=O)[nH]2)n1-c1cccc(C)c1,-4,8,8,1.1,1,3
N#C/C(=C(/O)CCCN1C(=O)c2ccccc2C1=O)c1nc2ccccc2[nH]1,.,2,.,.,.,.
CCCCOP(=O)(C(C)C)C(C)C,.,12,.,.,.,.
CCOC(=O)c1ccc(N2NC(=O)/C(=C/c3cc(OC)c(O)c(OC)c3)C2=O)cc1,.,89*,.,.,.,.
Cc1cccc(NC(=S)NC(=O)C(C)(C)C)c1C,.,0,.,.,.,.
O=c1c2c(nc3cc(-c4ccccc4)[nH]n13)CCS2,.,-1,.,0.8,.,.
COc1ccc(OC)c(Nc2nc(-c3cccs3)cs2)c1,6,6,2,0.8,2,16
COc1ccc(C(=O)N/C(=C\c2cccc([N+](=O)[O-])c2)C(=O)NCC2CCCO2)cc1 (centres undefined),.,9,.,.,.,.
CN(C)Cc1c(O)c[n+]([O-])c2ccccc12,.,103*,.,.,.,.
COc1ccc(NC(=O)C(=O)N/N=C/c2cccc(OC)c2O)cc1,.,-19,.,.,.,.
COc1ccc(/C=C2\SC(=O)N(CCC(=O)N3CCOCC3)C2=O)cc1OC,.,104*,.,.,.,.
COc1ccc2[nH]c(=O)c(C(c3nnnn3C3CCCC3)N3CCN(Cc4ccc5c(c4)OCO5)CC3)cc2c1 (centres undefined),.,.,.,2*,.,.
Clc1ccc(OCc2nc(-c3ccccn3)n[nH]2)cc1,10,2,7,2.3*,-2,6
CCC(C)(C)NC(=O)C(c1cccc(OC)c1)N(C(=O)c1ccn[nH]1)c1cccc(OC)c1 (centres undefined),7,9,7,2.9*,11,3
COc1ccc(CC(=O)Nc2ccc(S(=O)(=O)Nc3nccc(C)n3)cc2)cc1,.,.,.,2.1*,.,.
N#CCC(=O)N1CCN(C(c2ccccc2)c2ccccc2)CC1,.,103*,.,.,.,.
CCOC(=O)c1cccc(N/C(N)=N/c2nc(C(F)(F)F)cc(=O)[nH]2)c1,.,6,.,.,.,.
SMILES,FXIIa inh mix,HePTP inhibitor,Cathepsin G inh,PLAP act,C1s block,FXIa inh mix
O=C(O)c1sc2cc(C(F)(F)F)cnc2c1-c1ccccc1,.,.,.,1,.,.
O=C(/C=C/c1ccco1)Nc1cccc([N+](=O)[O-])c1,.,62*,.,.,.,.
COc1ccc(C(C)NC(=O)Cc2cccc3ccccc23)cc1 (centres undefined),.,-12,.,.,.,.
O=C1OC(/C=C/c2ccccc2)=NC/1=C/c1ccccc1,.,2,.,.,.,.
Cc1ccc(/C=C2/SC(=S)N(NC(=O)c3ccccc3C)C2=O)cc1,.,8,.,.,.,.
C=CCOc1ccc(/C=C2\SC(=Nc3ccccc3)NC2=O)cc1OC,.,64*,.,.,.,.
COc1ccc(N/N=C(/C#N)C(=N)N2CCOCC2)cc1,.,-5,.,.,.,.

# Bioassay records: PubChem, several laboratories
